Results filed as inconclusive are left out. Entries that show only a call come without a potency. Unmarked numbers belong to inactive results. The source made the active and inactive calls. The call rests on the fitted dose curve; in most records, active means well fitted inhibition curve with a large enough effect; inconclusive means small, poorly fitted or top-dose-only effect; inactive means no such curve, though single readings can be large or run the other way.
Experiments:
[1] = qHTS for Inhibitors of the Aldehyde Dehydrogenase Family (ALDH1A2, ALDH1A3, ALDH2, ALDH3A1) (AID 2061307); further: nearly all actives have a fitted effect of over 50% in size; on potency: test system not described further here; potency means the concentration at half of the fitted maximal effect
[2] = biological target: Retinaldehyde dehydrogenase 3 (Homo sapiens) (UniProt P47895); assay: qHTS for Inhibitors of the Aldehyde Dehydrogenase Family (ALDH1A3) Confirmatory screens (AID 2061311); further: nearly all actives have a fitted effect of over 60% in size; further: potency means the concentration at half of the fitted maximal effect
[3] = biological target: Retinal dehydrogenase 2 (Homo sapiens) (UniProt O94788); assay: qHTS for Inhibitors of the Aldehyde Dehydrogenase Family (ALDH1A2) Confirmation screens (AID 2061314); further: nearly all actives have a fitted effect of over 65% in size; further: potency means the concentration at half of the fitted maximal effect
[4] = biological target: Retinaldehyde dehydrogenase 3 (Homo sapiens) (UniProt P47895); assay: qHTS for Inhibitors of the Aldehyde Dehydrogenase Family (ALDH1A3) Primary screen (AID 2061315)
[5] = biological target: Aldehyde dehydrogenase 1A1 (Homo sapiens) (UniProt P00352); assay: qHTS for Inhibitors of the Aldehyde Dehydrogenase Family (ALDH1A1) Confirmatory screens (AID 2061316); further: nearly all actives have a fitted effect of over 65% in size; further: potency means the concentration at half of the fitted maximal effect

SMILES	Potency [1]	Potency [2]	Potency [3]	Potency [4]	Potency [5]	activity change, negative = inhibition [2]
Cc1sc(NC(=O)Cc2ccc3c(c2)OCO3)nc1-c1ccc2c(c1)CCN2	20.1 µM (active)	12.7 µM (active)	4 µM (active)	inactive	3.18 µM (active)	–
Cc1cc(C)nc(NC(=S)N2CCN(c3ccc4cn(C)nc4c3)CC2)c1	inactive	15.9 µM (active)	12.7 µM (active)	inactive	7.12 µM (active)	–
O=C1Cc2cc(S(=O)(=O)N3CCNCC3)ccc2N1	inactive	inactive	17.9 µM (active)	inactive	–	–
COc1ccc(C(=O)N(Cc2ccco2)Cc2ccco2)c(O)c1	0.891 µM (active)	inactive	17.9 µM (active)	inactive	7.12 µM (active)	–
O=S1(=O)N=C(Oc2cccc3ccccc23)c2ccccc21	2.83 µM (active)	5.04 µM (active)	12.7 µM (active)	–	–	–
CN(C)c1ccc(-c2cc[nH]c(=O)c2N)cc1	12.7 µM (active)	20.1 µM (active)	0.225 µM (active)	inactive	4 µM (active)	–
NC(=O)C1CCN(c2nc(-c3ccc4ccccc4c3)cs2)CC1	5.65 µM (active)	inactive	inactive	inactive	–	–
CCOC(=O)c1[nH]c2c(c1C)C(=S)CC(c1ccco1)C2 (centres undefined)	8.96 µM (active)	12.7 µM (active)	12.7 µM (active)	inactive	2.01 µM (active)	–
O=C1Nc2cc(Cl)ccc2/C1=C\c1cc(Cl)c(O)c(Cl)c1	3.57 µM (active)	inactive	25.2 µM (active)	inactive	22.5 µM (active)	–
CC(=O)N1CCN(c2ccc(NCc3ccc4c(c3)OCO4)cc2)CC1	8.96 µM (active)	11.3 µM (active)	8.96 µM (active)	–	–	–
O=C1Cc2cc(S(=O)(=O)N3CCN(c4ccc(F)cc4)CC3)ccc2N1	inactive	inactive	inactive	inactive	–	–
O=C1Nc2ccc(Cl)cc2/C1=C\c1cc(Cl)c(O)c(Cl)c1	10.1 µM (active)	inactive	12.7 µM (active)	inactive	–	–
O=C(C1CCN(Cc2ccccc2-c2ccccc2F)CC1)N1CCN(Cc2ccccc2)CC1	inactive	inactive	inactive	–	–	–
COc1ccc(C2=NN(CC(=O)NCCc3ccc(OC)c(OC)c3)C(=O)CC2)cc1	inactive	inactive	inactive	–	–	–
O=C(O)c1ccc2c(c1)C(=O)N(CCc1ccc(O)cc1)C2=O	inactive	inactive	inactive	inactive	inactive	–
CCC(=O)Nc1ccc(S(=O)(=O)NCc2ccc3c(c2)CCN3C(=O)c2ccc(C)cc2)cc1	inactive	inactive	inactive	–	–	–
COc1ccc(-n2c(C)c(C(C)=O)c3cc(OC(=O)c4ccc(C)cc4)ccc32)cc1	inactive	inactive	inactive	–	inactive	–
CN(C)c1ccc(-c2csc(N3CCC(C(N)=O)CC3)n2)cc1	11.3 µM (active)	12.7 µM (active)	14.2 µM (active)	–	8.96 µM (active)	–
CC(=O)c1c(C)n(-c2ccc(Cl)cc2)c2ccc(OC(=O)COc3ccccc3)cc12	inactive	inactive	inactive	–	inactive	–
COc1ccc(C2Nc3ccccc3C(=O)N2Cc2ccco2)cc1COc1ccc(N)cc1 (centres undefined)	1.79 µM (active)	–	4.49 µM (active)	inactive	1.79 µM (active)	-17.5% [at 0.022 µM]
CC(=O)c1c(C)n(-c2cccc(Cl)c2)c2ccc(OC(=O)c3ccccc3)cc12	inactive	inactive	inactive	–	inactive	–
O=C(O)CN1C(=O)/C(=C/c2ccc(-c3cccc(Cl)c3)o2)SC1=S	11.3 µM (active)	inactive	22.5 µM (active)	inactive	7.98 µM (active)	–
COc1cccc(-c2cccc(C(=O)N3CCN(C(=O)c4ccc(C)cc4)CC3)c2)c1	inactive	inactive	inactive	–	8.14 µM (active)	–
Cc1ccc(CCN2C(=O)c3ccc(C(=O)O)cc3C2=O)cc1	inactive	inactive	inactive	inactive	–	–
N#Cc1nc(-c2ccc(COc3ccccc3)o2)oc1N1CCN(c2ccccc2)CC1	inactive	inactive	–	–	–	–
COc1cc(NS(=O)(=O)c2cccc([N+](=O)[O-])c2)c2ncccc2c1	11.3 µM (active)	5.65 µM (active)	3.18 µM (active)	–	–	–
O=C(NCC(=O)N1CCN(Cc2ccccc2)CC1)c1cccc(-c2ccsc2)c1	inactive	inactive	inactive	–	inactive	–
CC(C)(C)c1ccc(S(=O)(=O)c2cnc(SCC(=O)Nc3ccc(F)c(Cl)c3)[nH]c2=O)cc1	12.7 µM (active)	inactive	14.2 µM (active)	inactive	0.634 µM (active)	–

Source: PubChem BioAssay (NCATS)
